From PubChem BioAssay (EPA / NIEHS)
Records with an inconclusive call do not appear. Active and inactive are the calls of the source. The calls were made as follows: active = hit-call score of the fitted dose curve at least 0.9, where 1 is the maximum; inconclusive = response in the unintended direction; inactive = score below 0.9.

Legend:
[1] = TOX21_p53_BLA_p2_viability: Viability Assessment in the Tox21 HCT-116 p53 Agonism Beta-lactamase Assay, Phase 2 (AID 2283591);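 also: compound exposure lasted 16 h at 37 °C; actives lower the ATP signal meaning cytotoxicity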
Procedure, shortened: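 Cytotoxicity readout: CellTiter-Glo ATP luminescence, 30 min at room temperature, after the beta-lactamase read. Cells were HCT116 exposed 16 h at 37C to compounds pin-transferred at 217-fold dilution from DMSO stocks.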

[2] = molecular target: Cellular tumor antigen p53 (Homo sapiens) (UniProt P04637); test: TOX21_p53_BLA_p2_ratio: Tox21 HCT-116 p53 Agonism Beta-lactamase Assay, Ratio, Phase 2 (AID 2283592)
Procedure, shortened: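 Read-out is the blue/green (460/530 nm, 405 nm excitation) ratio after 2 h CCF4-AM loading, fitted as gain versus DMSO. Compounds, pinned at 217-fold dilution from DMSO stocks, stayed 16 h on HCT-116 beta-lactamase reporter cells seeded 5 h earlier.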

[3] = TOX21_p53_BLA_p3_viability: Viability Assessment in the Tox21 HCT-116 p53 Agonism Beta-lactamase Assay, Phase 3 (AID 2283593);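 also: cells exposed to compound for 16 h before reading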
Procedure, shortened: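 Cellular ATP was quantified by CellTiter-Glo luminescence, read after 30 min at room temperature. Beforehand, HCT116 cells (4000/well) received compound 5 h post-seeding, 217-fold diluted from DMSO, then incubated 16 h at 37C.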

[4] = molecular target: Cellular tumor antigen p53 (Homo sapiens) (UniProt P04637); test: TOX21_p53_BLA_p3_ratio: Tox21 HCT-116 p53 Agonism Beta-lactamase Assay, Ratio, Phase 3 (AID 2283596)
Procedure, shortened: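 Cells were seeded at 4000/well, rested 5 h at 37C, then dosed with DMSO compound solutions (217-fold dilution) for 16 h. CCF4-AM substrate was loaded for 2 h at room temperature, and the 460/530 nm emission ratio was fitted for gain of signal versus DMSO.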

[5] = TOX21_p53_BLA_p4_viability: Viability Assessment in the Tox21 HCT-116 p53 Agonism Beta-lactamase Assay, Phase 4 (AID 2283597);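 also: hits lower the luminescence signal meaning cytotoxicity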
Procedure, shortened: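 Cytotoxicity as reduced cellular ATP (CellTiter-Glo luminescence, 30 min room temperature), measured in the same wells following the CCF4 FRET p53 reading. Human HCT-116 cells received compounds in DMSO (217-fold dilution) for 16 h.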

[6] = TOX21_p53_BLA_p5_viability: Viability Assessment in the Tox21 HCT-116 p53 Agonism Beta-lactamase Assay, Phase 5 (AID 2283600)
Procedure, shortened: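 Viability came from CellTiter-Glo ATP luminescence, read after 30 min at room temperature. Before this, HCT-116 p53-bla cells (4000/well) had 16 hours of compound exposure at 37C, with DMSO stocks diluted 217-fold on transfer.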

[7] = molecular target: Cellular tumor antigen p53 (Homo sapiens) (UniProt P04637); test: TOX21_p53_BLA_p4_ratio: Tox21 HCT-116 p53 Agonism Beta-lactamase Assay, Ratio, Phase 4 (AID 2283601)
Procedure, shortened: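 Signal is the blue/green (460nm/530nm) ratio of cleaved versus uncleaved CCF4-AM substrate, read after 2 h substrate loading. Cells were HCT116 carrying the p53-responsive beta-lactamase reporter, dosed 16 h at 37C, 5% CO2; CellTiter-Glo measured in parallel.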

Measured: outcome

Sequence of Cellular tumor antigen p53 (Homo sapiens) (P04637 whole entry, looked up): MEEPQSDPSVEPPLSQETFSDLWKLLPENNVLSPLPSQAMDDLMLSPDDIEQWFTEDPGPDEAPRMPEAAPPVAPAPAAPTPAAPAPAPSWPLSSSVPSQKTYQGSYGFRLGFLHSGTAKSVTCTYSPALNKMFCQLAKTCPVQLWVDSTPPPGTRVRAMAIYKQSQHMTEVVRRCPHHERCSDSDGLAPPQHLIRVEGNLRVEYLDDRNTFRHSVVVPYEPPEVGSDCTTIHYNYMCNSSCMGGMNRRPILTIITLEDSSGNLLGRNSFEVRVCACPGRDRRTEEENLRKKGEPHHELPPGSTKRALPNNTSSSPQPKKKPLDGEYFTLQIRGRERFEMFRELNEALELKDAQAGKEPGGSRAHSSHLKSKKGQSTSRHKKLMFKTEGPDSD

CO[C@H]1/C=C/O[C@@]2(C)Oc3c(C)c(O)c4c(O)c(cc(O)c4c3C2=O)NC(=O)/C(C)=C\C=C\[C@H](C)[C@H](O)[C@@H](C)[C@@H](O)[C@@H](C)[C@H](OC(C)=O)[C@@H]1C
inactive: all assays above
